A number with no mark means an inactive call.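 How the source made its calls: active = MAPPIT score above the 99th percentile of random reference set scores in the same batch; inactive = at or below it.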
Tests used:
Test in all cases: MAPPIT interaction score (arbitrary units); higher = stronger binary interaction signal, active = hit call of the paper
CG4325 = details: MAPPIT configuration: N-N; pair source set: DPIM
CG44837 = details: MAPPIT configuration: N-N; pair source set: Curagen_low_conf
CG4360 = details: MAPPIT configuration: N-N; pair source set: Curagen_low_conf
CG4617 = details: MAPPIT configuration: N-N; pair source set: Curagen_high_conf
CG46280 = details: MAPPIT configuration: N-C; pair source set: screen_4
CG43325 = details: MAPPIT configuration: N-C; pair source set: screen_4
caup = details: MAPPIT configuration: N-N; pair source set: screen_1
CG4511 = details: MAPPIT configuration: N-C; pair source set: screen_3
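Further: HEK293T cells with Epo stimulation, STAT-responsive firefly luciferase reporter, fold induction versus unstimulated cells divided by the larger fold induction of two negative controls lacking either bait or prey.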

B1: mfrn (protein)
chain: MNIDDYESLPTTSVGVNMTAGAIAGVLEHVVMYPLDSVKTRMQSLSPPTKNMNIVSTLRTMITREGLLRPIRGASAVVLGAGPAHSLYFAAYEMTKELTAKFTSVRNLNYVISGAVATLIHDAISSPTDVIKQRMQMYNSPYTSVVSCVRDIYKREGFKAFYRAYGTQLVMNLPYQTIHFTTYEFFQNKMNLERKYNPPVHMAAGAAAGACAAAVTTPLDVIKTLLNTQETGLTRGMIEASRKIYHMAGPLGFFRGTTARVLYSMPATAICWSTYEFFKFYLCGLDADQYKSSITGSSEPRKADYVLPRTTDEEQIDQEREAAKEKDTTATLHSAPTSVNASGAIKTVCELSTRPAGPTINLHTRHTDVKSPYERGFST
CG4325
  MAPPIT interaction score: -0.276

B2: RhoGAP92B (protein)
chain: MKRQFAKIKIAAENLSRSSKSDSKDSELEAIERQVDRYRDTIEKIVRKLPALSGGGGSGSGSSEEQDKRTKKNSHYKIAQALDESAKELPKDMPLQKVLANCGELEKTMAECIIESELETEAKVVRRLKNILDKEIQEISTLKRNVSRTLQEYTSLKRSHEAAIRLEEPAAKVNHIKSQQEECELKLEKERDAWAAQMLELIAKEDEIVSCIRDYVLNQRNYHERALQHVNASLARIQDTIQGTEKSRFGTSLKEHLTSTNREISYIVELCCCCLLEHGLEEEGLLRVGCASTKLRRMKHALEAQHVKTPLPLDYQDPHVIGSILKLYLRELPEPLLTYNLYKDFIRIAERHSEAERKTEIKAILTKLPKENYANLRYLTRFLSIVQQRSALNKMSSQNLAIVMSPNMLWPRIDKSSNAPADYIGQVNSSSAANIIVELLISQWDYFFIGEVEFYLTLQKQKLFVEGKSKSNSSNENLDRNDSEVMESPRYGTLRRQKANAPSPPTTNGNGIIMTTSQTSHRPHAKELFPQQTPEKQEKPAKPPLPNLPQFQSPAASQPTQTQLEPLPPPPVTPAKPVPMTRTQFFGLDNLPSPTADRKSTDSIGSFKLKPDVPQKPLLPKRPTVLGVGVPKADGKSDDEGGTTPTQATIDNGNGSVRFKTEHFLDKLRQENGETNGTREVSSTTKENNHNHDPPATAADQNQQQAQPQVTTPISPNSFQTPKRPTVPAPPPPTNWKSSD
CG44837
  MAPPIT interaction score: -0.0901

B3: Paris (protein)
chain: MAEICRVCMDISGKLVNIFDARRRTRVSIAEMIAQCTGFEVKRGDLFSEMICPQCYEDVKSAYGIRQTCEESHQFYCRVRDEGIEDALCALLEEEDWEISEDEDARIDSASAADDDGKSDSKKVAFECRECHKKYQRKGTFLRHMRTHMDGQSFPCPYCKRNFRLRVTLKAHMKTHNAAKPYECSHCAKTFAQQSTLQSHERTHTGERPFKCSQCSKTFIKSSDLRRHIRTHGSERPFKCSKCTKTFTRKFHLDNHFRSHTGERPFKCSHCPKAFAMKQHLKQHSRLHLPDRPFRCSHCPKTFRLSSTLKEHKLVHNAERTFKCPHCASFYKQRKTLARHILEIHK
CG4360
  MAPPIT interaction score: 0.0302

B4: TfIIA-L (protein)
chain: MALCQTSVLKVYHAVIEDVITNVRDAFLDEGVDEQVLQEMKQVWRNKLLASKAVELSPDSGDGSHPPPIVANNPKSHKAANAKAKKAAAATAVTSHQHIGGNSSMSSLVGLKSSAGMAAGSGIRNGLVPIKQEVNSQNPPPLHPTSAASMMQKQQQAASSGQGSIPIVATLDPNRIMPVNITLPSPAGSASSESRVLTIQVPASALQENQLTQILTAHLISSIMSLPTTLASSVLQQHVNAALSSANHQKTLAAAKQLDGALDSSDEDESEESDDNIDNDDDDDLDKDDDEDAEHEDAAEEEPLNSEDDVTDEDSAEMFDTDNVIVCQYDKITRSRNKWKFYLKDGIMNMRGKDYVFQKSNGDAEW
CG4617
  MAPPIT interaction score: -0.0193

B5: Tm2 (protein)
chain: MDAIKKKMQAMKLEKDNAIDKADTCENQAKDANSRADKLNEEVRDLEKKFVQVEIDLVTAKEQLEKANTELEEKEKLLTATESEVATQNRKVQQIEEDLEKSEERSTTAQQKLLEATQSADENNRMCKVLENRSQQDEERMDQLTNQLKEARMLAEDADTKSDEVSRKLAFVEDELEVAEDRVRSGESKIMELEEELKVVGNSLKSLEVSEEKANQRVEEFKREMKTLSIKLKEAEQRAEHAEKQVKRLQKEVDRLEDRLFNEKEKYKAICDDLDQTFAELTGY
CG46280
  MAPPIT interaction score: 1.5

B6: Mst84Db (protein)
chain: MCCGPLGFCGPCSPCGGPCGPCGPCGPCGSCCSPCGSCCAPCGPCGPCGPCCGGCGPCGPCGPCCGPCRPYCGC
CG43325
  MAPPIT interaction score: 1.12
caup
  MAPPIT interaction score: 0.0255

B7: Pka-R1 (protein)
chain: MSYMMAKTLEEQSLRECEHYIQTHGIQRVLKDCIVQLCVCRPENPVQFLRQYFQKLEREQVKLDASRQVISPDDCEDLSPMPQTAAPPVRRRGGISAEPVTEEDATNYVKKVVPKDYKTMNALSKAIAKNVLFAHLDESERSDIFDAMFPVNHIAGENIIQQGDEGDNFYVIDVGEVDVFVNSELVTTISEGGSFGELALIYGTPRAATVRAKTDVKLWGIDRDSYRRILMGSTIRKRKMYEEFLSRVSILESLDKWERLTVADSLETCSFDDGETIVKQGAAGDDFYIILEGCAVVLQQRSEGEDPAEVGRLGSSDYFGEIALLLDRPRAATVVARGPLKCVKLDRARFERVLGPCADILKRNITQYNSFVSLSV
CG4511
  MAPPIT interaction score: 5.21 (active)

Source: the supplement of paper PMC10105736
